Screening data deposited in PubChem by Sanford-Burnham Center for Chemical Genomics.
This is a sample that favours compounds with a hit; in the whole collection about 6.3% have one here.
Mdm2 MdmX PPI = inhibitors of human Mdm2/MdmX interaction; AID 485346; O15151+Q00987; inhibition, % at 8 µM; SaOS-2 split-luciferase Mdm2/MdmX complementation, luminescence; hit rate 3% among 330,000;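 active = inhibition of at least 50% at 8 µM in the primary screen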
Target sequence (O15151 whole entry, looked up): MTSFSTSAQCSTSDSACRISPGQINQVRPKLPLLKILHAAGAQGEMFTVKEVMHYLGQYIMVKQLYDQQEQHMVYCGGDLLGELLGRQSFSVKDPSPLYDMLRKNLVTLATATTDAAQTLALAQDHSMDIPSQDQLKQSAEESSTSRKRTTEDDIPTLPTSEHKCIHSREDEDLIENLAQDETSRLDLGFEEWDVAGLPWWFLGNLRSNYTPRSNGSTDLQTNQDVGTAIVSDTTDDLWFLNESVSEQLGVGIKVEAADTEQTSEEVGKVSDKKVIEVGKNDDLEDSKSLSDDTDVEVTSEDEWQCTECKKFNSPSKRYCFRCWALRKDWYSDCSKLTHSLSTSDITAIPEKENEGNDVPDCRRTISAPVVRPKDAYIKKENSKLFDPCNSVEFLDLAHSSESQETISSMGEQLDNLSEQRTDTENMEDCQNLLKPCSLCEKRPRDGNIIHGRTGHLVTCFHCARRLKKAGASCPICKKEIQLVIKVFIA
Target sequence (Q00987 whole entry, looked up): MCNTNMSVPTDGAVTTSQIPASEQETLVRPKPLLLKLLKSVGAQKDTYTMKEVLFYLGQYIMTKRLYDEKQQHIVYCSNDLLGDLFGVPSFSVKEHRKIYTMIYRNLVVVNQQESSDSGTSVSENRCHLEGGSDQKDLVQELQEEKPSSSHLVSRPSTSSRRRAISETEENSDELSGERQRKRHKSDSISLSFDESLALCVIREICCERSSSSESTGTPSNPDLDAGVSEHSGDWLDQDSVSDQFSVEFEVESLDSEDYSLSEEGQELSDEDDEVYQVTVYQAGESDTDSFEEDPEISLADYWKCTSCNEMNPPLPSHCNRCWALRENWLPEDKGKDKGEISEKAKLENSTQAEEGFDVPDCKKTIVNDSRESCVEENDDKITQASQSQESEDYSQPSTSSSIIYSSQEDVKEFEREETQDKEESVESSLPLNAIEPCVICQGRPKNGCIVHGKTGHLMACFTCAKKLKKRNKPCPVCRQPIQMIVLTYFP
tim23-1 inh = inhibits growth of tim23-1 mutant yeast; S. cerevisiae tim23-1 growth, BacTiter-Glo luminescence, 24 h; inhibition, % at 20 µM; hit rate 1.3% among 330,000;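 active = growth inhibition of the mutant yeast at or above 50%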;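 note: temperature-sensitive mutant grown at 25 °C; plate controls were DMSO-treated mutant yeast for no effect and medium wells lacking yeast for full effect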
tim10-1 inh = growth inhibitors of tim10-1 mutant yeast; hit rate 2.2% among 330,000; AID 463190; S. cerevisiae tim10-1 ts strain growth, BacTiter-Glo, 24 h; inhibition, % at 20 µM;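 active = inhibition of at least 40%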;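 note: mutant grown at 25 °C; 0% = DMSO wells with yeast and 100% = wells holding no yeast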
TIM10 inh = inhibits growth of TIM10 yeast strain; S. cerevisiae TIM10 strain growth, BacTiter-Glo luminescence, 24 h; inhibition, % at 10 µM; hit rate 1.4% among 330,000; AID 463195;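 active = inhibition of 40% or more at the single tested concentration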;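 note: wild-type TIM10 isogenic control strain grown at permissive 25 °C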
MPTP block = inhibitors of mitochondrial permeability transition pore; hit rate 1.4% among 360,000; inhibition, % at 10 µM; AID 602449; isolated mouse mitochondria, Ca2+ swelling absorbance, 30 min;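 active = inhibition of 50% or more, scaled per plate between neutral and stimulator controls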;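 note: 0% = DMSO wells given calcium and 100% = 1 mM EGTA wells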
Rh123 counter = Rhodamine 123 counter-screen of mitochondrial pore hits; shares compounds with MPTP block; isolated mitochondria, membrane potential, Rhodamine 123 fluorescence; inhibition, % at 10 µM; hit rate 78% among 5,000; AID 624504; in the data active = inhibition above about 22%;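 note: 0% = DMSO vehicle and 100% = positive control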
MPTP swell DR = MPTP inhibition, dose response swelling confirmation; isolated mitochondria swelling, absorbance; IC50, µM; hit rate 58% among 780; shares compounds with MPTP block; in the data active = IC50 below about 20 µM
MPTP counter DR = counter-screen for mitochondrial permeability transition pore inhibitors, dose response | shares compounds with MPTP block | isolated mitochondria counterscreen, fluorescence read-out | IC50, µM | hit rate 49% among 780 | AID 651564; in the data active = IC50 below about 80 µM
The depositor's hits bear a star.

Results for FC(F)(F)c1cccc(N2CCN(C(=S)NC3CCCCC3)CC2)c1 ?
Mdm2 MdmX PPI: 16; tim23-1 inh: 13; tim10-1 inh: 21; TIM10 inh: 34; MPTP block: 81*; Rh123 counter: 72*

What do the screens show for `O=c1cc(CN(Cc2ccccc2)Cc2ccccc2)c2ccccc2o1`?
MPTP block: 0

Results for CCOC(=O)c1ccc2c(c1)nc(SCC(=O)N1CCOCC1)n2CC ?
Mdm2 MdmX PPI: -8; tim23-1 inh: -1; tim10-1 inh: 11; TIM10 inh: 11; MPTP block: -2

Results for N/C(=N\OC(=O)c1ccc(Br)cc1)c1cccc([N+](=O)[O-])c1 ?
Mdm2 MdmX PPI: -77; tim23-1 inh: 22; tim10-1 inh: 39; TIM10 inh: 34; MPTP block: 2

How did Cc1cc(Br)ccc1NC(=S)Nc1cccc([N+](=O)[O-])c1 do in these assays?
Mdm2 MdmX PPI: -16; tim23-1 inh: 8; tim10-1 inh: 13; TIM10 inh: 19; MPTP block: 97*; Rh123 counter: 91*

How did Nc1[nH]c(C(=O)c2ccccc2)c(-c2ccccc2Br)c1C(=O)c1ccccc1 do in these assays?
MPTP block: 0

What do the screens show for `O=C(NCCN1CCC(n2c(=O)[nH]c3ccccc32)CC1)c1c(F)cccc1F`?
MPTP block: 1

What do the screens show for `O=C1c2cc([N+](=O)[O-])cc3cc([N+](=O)[O-])cc(c23)C(=O)N1c1ccccn1`?
MPTP block: 0

Results for C[C@H](CO)N1C[C@H](C)[C@@H](CN(C)Cc2ccc(C(=O)O)cc2)Oc2ncc(-c3ccc(C(=O)N(C)C)cc3)cc2C1=O ?
MPTP block: 0

What do the screens show for `Cc1nc(-c2cccc(NC(=O)c3cccs3)c2)cs1`?
Mdm2 MdmX PPI: -28; tim23-1 inh: 33; tim10-1 inh: -3; TIM10 inh: 15; MPTP block: 0

Results for COc1ccc(NC(=O)NN2CCN(C)CC2)cc1OC ?
Mdm2 MdmX PPI: 8; tim23-1 inh: -3; tim10-1 inh: -22; TIM10 inh: 3; MPTP block: -2

Results for CCN(CC)CCNc1ccc(CO)c2sc3ccccc3c(=O)c12 ?
Mdm2 MdmX PPI: 47; tim23-1 inh: 16; tim10-1 inh: 39; TIM10 inh: 17; MPTP block: 60*; Rh123 counter: -6

Results for OC(c1ccc(F)cc1)c1nc(-c2ccc(F)c(Cl)c2)cs1 (configuration not stated) ?
MPTP block: 4

Results for COc1cc(C)ccc1S(=O)(=O)NC(=O)Cn1nnc(COc2ccc3c(c2)CCCC3)c1C ?
MPTP block: 0

Results for CCOC(=O)c1c(/N=C/c2cccc(C)c2O)sc2c1CCN(C)C2 ?
Mdm2 MdmX PPI: 11; tim23-1 inh: 12; tim10-1 inh: 12; TIM10 inh: 9; MPTP block: 71*; Rh123 counter: -16

What do the screens show for `CC1(C(=O)NS(=O)(=O)c2ccc(F)cc2F)CCN1C(=O)C1(c2ccc(Cl)cc2)CCC1` (configuration not stated)?
MPTP block: 1

Results for Nc1[nH]c(C(=O)c2ccccc2)c(-c2ccccc2C(F)(F)F)c1C(=O)NCCc1cccs1 ?
MPTP block: 3

How did O=C(C1CCC1)N1CCc2cc(S(=O)(=O)Nc3ccc4c(c3)OCCO4)ccc21 do in these assays?
Mdm2 MdmX PPI: -25; tim23-1 inh: 1; tim10-1 inh: 12; TIM10 inh: 12; MPTP block: 65*; Rh123 counter: 81*

How did N#CC1=C(N)NC(SCC(=O)c2ccc(Br)cc2)=C(C#N)C12CCCCC2 do in these assays?
Mdm2 MdmX PPI: 14; tim23-1 inh: -73; tim10-1 inh: -81; TIM10 inh: -23; MPTP block: 90*; Rh123 counter: 80*

How did O=C(Cc1cccs1)N/N=C/C=C\c1ccco1 do in these assays?
Mdm2 MdmX PPI: -10; tim23-1 inh: 20; tim10-1 inh: 3; TIM10 inh: 6; MPTP block: 0

Results for CSc1ccccc1NC(=O)Nc1ccc(Cl)cc1 ?
Mdm2 MdmX PPI: -43; tim23-1 inh: 39; tim10-1 inh: 17; TIM10 inh: 38; MPTP block: 92*; Rh123 counter: 75*

What do the screens show for `CCc1ccc(OCC(=O)Nc2ccncc2)c(Br)c1`?
Mdm2 MdmX PPI: 19; tim23-1 inh: -91; tim10-1 inh: 9; TIM10 inh: -16; MPTP block: 79*; Rh123 counter: 80*

How did Cc1cccc(NC(=O)Nc2ccc3c(c2)CCC3)c1 do in these assays?
Mdm2 MdmX PPI: 10; tim23-1 inh: 14; tim10-1 inh: 1; TIM10 inh: 3; MPTP block: 80*; Rh123 counter: 77*

How did CCOC(=O)c1c(-c2ccccc2)csc1NC(=O)CSc1nc(N)cc(N)n1 do in these assays?
Mdm2 MdmX PPI: -9; tim23-1 inh: 24; tim10-1 inh: 22; TIM10 inh: 17; MPTP block: 80*; Rh123 counter: 43*

How did CCOC(=O)Cn1c(=N)n(CCOc2ccc(OC)cc2)c2ccccc21 do in these assays?
Mdm2 MdmX PPI: 16; tim23-1 inh: 9; tim10-1 inh: 11; TIM10 inh: 1; MPTP block: 26

How did COc1ccc(-c2ccc(C(=O)NCc3ccncc3)c3occc23)c(C)c1 do in these assays?
MPTP block: 92*; Rh123 counter: 112*

What do the screens show for `O=C(CSc1nc(-c2ccc(Cl)cc2)cs1)Nc1cccc([N+](=O)[O-])c1`?
Mdm2 MdmX PPI: 15; tim23-1 inh: -2; tim10-1 inh: 6; TIM10 inh: 8; MPTP block: 84*; Rh123 counter: 80*

How did Cc1ccc(OCCCCn2cnc3ccccc32)c(C)c1 do in these assays?
Mdm2 MdmX PPI: 9; tim23-1 inh: 9; tim10-1 inh: 7; TIM10 inh: -10; MPTP block: 93*; Rh123 counter: 93*

How did CCCN(CCC)S(=O)(=O)c1ccc(NC(=O)c2cc(C(=O)OC)cc([N+](=O)[O-])c2)cc1 do in these assays?
Mdm2 MdmX PPI: 2; tim23-1 inh: -1; tim10-1 inh: 11; TIM10 inh: -6; MPTP block: 88*; Rh123 counter: -9; MPTP swell DR: 11*; MPTP counter DR: 4.5*

What do the screens show for `CCOC(=O)c1ccc(NC(=S)NC2CCCC2)cc1`?
Mdm2 MdmX PPI: 2; tim23-1 inh: 41; tim10-1 inh: 23; TIM10 inh: -7; MPTP block: 95*; Rh123 counter: 96*

Results for COc1ccccc1-c1cccc(-c2nc(C(=O)Nc3nccs3)cc3c2[C@H](CCO)N(C(C)=O)C3)c1 ?
MPTP block: 0

How did CCOC(=O)c1ccc(S(=O)(=O)N2CCN(S(=O)(=O)CC)CC2)cc1 do in these assays?
Mdm2 MdmX PPI: 4; tim23-1 inh: 5; tim10-1 inh: 7; TIM10 inh: 19; MPTP block: 60*; Rh123 counter: -1; MPTP swell DR: >100; MPTP counter DR: >80

How did O=C(Nc1cccc(Cl)c1)NC1(C(=O)NCc2cccs2)CCCCC1 do in these assays?
Mdm2 MdmX PPI: 24; tim23-1 inh: 10; tim10-1 inh: 3; TIM10 inh: 8; MPTP block: 81*; Rh123 counter: 74*
